Laboratory results taken from PubChem BioAssay AID624404 (Broad Institute, 2012).
Out of some 1,800 compounds screened, about 710 (39%) were called active. Roughly 28% stayed inconclusive and do not appear here.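 Rule for the calls: active = luciferase signal rise whose fitted curve crosses a set activity limit at or below the top valid tested dose; inconclusive = flat fit with 30 to 70% rise, or poor fit; inactive = signal falling, flat within 30%, or crossing above top dose.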 A selection follows. Measured potencies and affinities stand elsewhere.

Assay: reporter signal increase, D54 LucT cells – cell-based, luminescence, cherry pick, counter-screen for N-linked glycosylation inhibitor project, dose response (AID 624404)
Conditions: D54 LucT luciferase reporter counterscreen, 24 h; series mostly up to 19.5 µM

Structure (SMILES) | outcome
CCc1ccc(Oc2coc3cc(OCC(=O)Nc4cc(C)ccc4C)ccc3c2=O)cc1 | inactive
COc1cc(C2=NOC(C(=O)NCc3ccc(F)cc3)C2)cc(OC)c1OC (configuration not stated) | inactive
CN(C)S(=O)(=O)c1ccc(N2CCCC2)c(C(=O)Nc2nccs2)c1 | inactive
COc1cc(Nc2c3c(nc4ccccc24)CCC3)cc(OC)c1OC | inactive
CCOC(=O)c1[nH]c(COC(=O)CCOc2ccccc2OC)c(C(=O)OCC)c1C | inactive
CCOC(=O)c1[nH]c(C)c(C(=O)OCC(=O)NC(C)c2ccc(F)cc2)c1C (configuration not stated) | inactive
CCOC(=O)c1nnc(-c2ccc(C)cc2)nc1Sc1ccccc1Cl | inactive
Cc1cc2c(=Cc3ccc(N(C)C)cc3)c3ccccc3n2[n+]1C | inactive
COc1cc(-c2nc3ccc(N4CCN(C)CC4)cc3[nH]2)cc(OC)c1OC | inactive
CC1Cc2ccccc2N1C(=O)CSc1nn2c(=O)c(C(C)(C)C)nnc2s1 (configuration not stated) | inactive
COc1ccc2c(-c3cc4ccc(OCc5ccc(F)cc5)cc4oc3=O)cc(=O)oc2c1 | inactive
C#CC(=O)CC1(CN(Cc2ccccc2)C(=O)OC(C)(C)C)CCCCC1 | inactive
COc1ccc(Cl)cc1NC(=O)CN(C)CC(=O)Nc1cc(OC)c(OC)c(OC)c1 | inactive
CCC12CCC3c4ccc(O)cc4CCC3C1CC(O)C2O (configuration not stated) | inactive
O=C(c1cccc([N+](=O)[O-])c1)N1CCN(c2cccc(Cl)c2)CC1 | inactive
c1ccc(-c2n[nH]c(-c3ccccc3)c2-c2nc3ccccc3[nH]2)cc1 | inactive
c1ccc(-n2nnnc2-c2cccc3ccccc23)cc1 | inactive
COc1ccc(NC(=O)CSc2c3c(nc4ccccc24)CCCC3)c(OC)c1 | inactive
CN(C)c1ccc(-c2ccnc3c2CC(C)(C(=O)NCc2ccccc2)O3)cc1 (configuration not stated) | inactive
O=C(N/N=C/c1ccc2c(c1)OCO2)c1sc2cc(Cl)ccc2c1Cl | inactive
CCOC(=O)/C=C/C(=O)Nc1ccc(S(=O)(=O)N(C)c2ccccc2)cc1 | inactive
COc1ccc(OC)c(/C=C/c2ccc3cccc(O)c3n2)c1 | inactive
O=C(COc1ccc(/C=N/NC(=O)c2cc3ccccc3o2)cc1Cl)Nc1ccccc1 | inactive
O=C(O)CCC/C=C\C[C@@H]1[C@@H](/C=C/[C@@H](O)COc2cccc(Cl)c2)[C@H](O)C[C@@H]1O | inactive
COc1cc2c(cc1OC)C(c1ccccc1)N(C(=O)CCl)CC2 (configuration not stated) | inactive
CCOc1ccc(C2c3cc(OC)c(OC)cc3CC(=O)N2c2ccc(OC)cc2)cc1 (configuration not stated) | inactive

Structure (SMILES) | outcome
COc1ccc(CCn2c(=N)c(C(=O)NC3CCCC3)cc3c(=O)n4ccccc4nc32)cc1OC | inactive
Cn1cnc([N+](=O)[O-])c1Oc1ccc2ccccc2c1 | inactive
COc1ccc(/C=C/C(=O)c2ccc3c4c(cccc24)CC3)cc1OC | inactive
COc1cc(/C=C2/CCC/C(=C\c3cc(O)c(OC)c(Cl)c3)C2=O)cc(Cl)c1O | inactive
C=CCn1c(SCC(=O)c2[nH]c(C)c(C(=O)OC)c2C)nc2scc(-c3ccc(OC)c(OC)c3)c2c1=O | inactive
Cc1cc(NC(=O)CSc2nc(C3CC3)nc3sc(C)c(C)c23)no1 | inactive
CCOc1ccc(NC(=O)C(=O)NCCN2CCN(S(=O)(=O)c3ccc(C)cc3)CC2)cc1 | inactive
CN(C)CCCN1C(=O)c2cccc3c(Br)ccc(c23)C1=O | inactive
Cc1cccc(N2CCN(C(=O)c3ccncc3)CC2)c1C | inactive
Cc1nn(C(C)(C)C)c(OC(=O)c2ccc3c(c2)OCO3)c1Sc1ccccc1 | inactive
c1ccc(-c2cc(NCCN3CCCCC3)c3ccccc3n2)cc1 | inactive
c1ccc2cc3c(NCCN4CCOCC4)ccnc3cc2c1 | inactive
Cc1cccc2c(N)c3c(nc12)N(C)CC3 | inactive
Cc1cc(C)nc(/N=C(\N)Nc2ccc(OCc3ccccc3)cc2)n1 | inactive
CCOC(=O)Nc1c2ccccc2nc2ccccc12 | inactive
Cc1ccc(S(=O)(=O)Cc2ccc(C(=O)N3CCN(c4cccc(C)c4C)CC3)o2)cc1 | inactive
COc1cc2c(C(=O)N3CCN(c4cccc(Cl)c4)CC3)cn(C)c(=O)c2cc1OC | inactive
CC(=O)Nc1cccc(-c2ccnc3c2CC(C)(C(=O)NCc2ccco2)O3)c1 (configuration not stated) | inactive
COc1ccc(NC(=O)C2(C)Cc3c(-c4cccc(NC(C)=O)c4)ccnc3O2)cn1 (configuration not stated) | inactive
CC1(C(=O)NCC2CC2)Cc2c(-c3cccc(C(F)(F)F)c3)ccnc2O1 (configuration not stated) | inactive
CC(=O)Nc1cccc(-c2ccnc3c2CC(C)(C(=O)Nc2cccc(C(C)=O)c2)O3)c1 (configuration not stated) | inactive
COc1ccc(C2=NOC(C(=O)NCc3ccc(F)cc3)C2)cc1OC (configuration not stated) | inactive
COC(=O)CNC(c1ccccc1Cl)c1cc(Br)ccc1NC(=O)CCN1CCOCC1 (configuration not stated) | inactive
Cc1cc(-n2c(C)cc(C(=O)CCl)c2C)no1 | inactive
CCN(CC)S(=O)(=O)c1cc(NC(=O)Cn2ncc(Cl)c(Cl)c2=O)ccc1C | inactive
O=C(C[C@@H]1C[C@H]2c3cc(NC(=O)c4cccnc4)ccc3O[C@H]2[C@H](CO)O1)NCc1ccc(Oc2ccccc2)cc1 | inactive

Structure (SMILES) | outcome
COc1ccc(Nc2nc(N)c(C(=O)c3ccc(F)cc3)s2)cc1 | inactive
Cn1cnc(Sc2ncnc3nc[nH]c23)c1[N+](=O)[O-] | inactive
O=C(Nc1cccc(-c2nc3ncccc3o2)c1)c1sc2ccccc2c1Cl | inactive
COc1ccc(-c2cc3ccccc3oc2=O)cc1NC(=S)NC(=O)c1ccc2c(c1)OCCO2 | inactive
COc1ccccc1OCC(=O)N/N=C/C=C/c1ccc([N+](=O)[O-])o1 | inactive
Oc1cccc(Nc2c3ccccc3nc3ccccc23)c1 | inactive
Oc1ccc(Nc2nc(NCC3CCCO3)c3ccccc3n2)cc1 (configuration not stated) | inactive
COc1ccc(C2Nc3ccc4ccccc4c3-c3c2c(=O)oc2ccccc32)cc1 (configuration not stated) | inactive
COc1cc2c(cc1OC)C(c1cc(Br)ccc1F)N(C(=O)CCl)CC2 (configuration not stated) | inactive
Oc1cc(Nc2ccccc2)cc2cccnc12 | inactive
COc1ccc(S(=O)(=O)Nc2cccc3ccc(O)cc23)cc1 | inactive
CCOC(=O)C(CC)(CC)C(=O)/C=C/c1cccc(Br)c1 | inactive
COc1ccc(N2CCc3c(C)nc4c(OC)cccc4c32)cc1 | inactive
COc1ccc(N2CCc3c(C)nc4c(OC)cc(OC)cc4c32)cc1 | inactive
CCN(CC)CCC(=O)Nc1cccc2c1C(=O)c1ccccc1C2=O | inactive
CCN(CC)CCn1c2ccccc2c2cnc(N)c(C#N)c21 | inactive
O=C(C=Cc1ccc2c(c1)OCO2)C=Cc1ccc2c(c1)OCO2 | inactive
CC(=O)C1=C(C)OC(N)=C(C#N)C1c1cc([N+](=O)[O-])ccc1Cl (configuration not stated) | inactive
CCN1C(=O)c2cccc3c(S(=O)(=O)N4CCC(C)CC4)ccc1c23 | inactive
C=CCN(CC=C)C(=O)CN1C(=O)NC(C)(c2ccc3cc(OC)ccc3c2)C1=O (configuration not stated) | inactive
Cc1ccc(CCC(=O)Nc2ncc(Cc3cc(Cl)ccc3Cl)s2)o1 | inactive
COc1ccc(-c2nc(NC(=O)C3CC(=O)N(c4ccc5c(c4)OCCO5)C3)sc2C)cc1 (configuration not stated) | inactive
CCCCCCCCCCCCCCCC[n+]1ccc(/C=N/O)cc1 | inactive
Cc1ccc(CNC(=O)Cc2ccc(Br)cc2)cc1 | inactive
CCOC(=O)C(C)Oc1cccc2c(=O)n(CC(=O)NCc3ccc(F)cc3)ccc12 (configuration not stated) | inactive
COc1ccc(CCn2c(=N)c(C(=O)NCc3ccco3)cc3c(=O)n4ccccc4nc32)cc1 | inactive

Structure (SMILES) | outcome
CCN(CC)CCNC(=O)c1cc2c(-c3ccc(Cl)cc3)nn(C)c2s1 | inactive
COc1ccc(NC(=O)C2(C)Cc3c(-c4cccc(C(N)=O)c4)ccnc3O2)cn1 (configuration not stated) | inactive
CC1(C(=O)NCc2ccccc2)Cc2c(-c3ccccc3)ccnc2O1 (configuration not stated) | inactive
CC1(C(=O)NCc2ccccc2)Cc2c(-c3ccc4c(c3)OCO4)ccnc2O1 (configuration not stated) | inactive
CC(=O)c1cccc(-c2ccnc3c2CC(C(=O)NCc2ccco2)O3)c1 (configuration not stated) | inactive
CC1(C(=O)Nc2ccc(Cl)cc2)Cc2c(-c3cccc(C(N)=O)c3)ccnc2O1 (configuration not stated) | inactive
COc1ccccc1C(=O)Nc1nnc(CCc2ccccc2)s1 | inactive
CN(C)S(=O)(=O)c1ccc(N2CCCC2)c(C(=O)Nc2nc(-c3ccc(F)cc3)cs2)c1 | inactive
CC(C)(C)n1nnnc1C(c1ccccc1)N1CCc2ccccc2C1 (configuration not stated) | inactive
Nc1ncnc(Sc2ccc(Cl)cc2)c1[N+](=O)[O-] | inactive
CCC1=Nc2cc(C(=O)NCCCOC)ccc2Sc2ccccc21 | inactive
Cc1cccn2c(=O)c3cc(C(=O)NCCN4CCOCC4)c(=N)n(CCc4ccccc4)c3nc12 | inactive
CCNC(=O)c1cc2c(=O)n3cccc(C)c3nc2n(CCc2ccccc2)c1=N | inactive
O=C(NCc1ccco1)c1nn2c(C(F)(F)F)cc(-c3cccs3)nc2c1Br | inactive
NNC(=O)c1oc2nc(-c3ccco3)cc(-c3ccco3)c2c1N | inactive
COc1ccc(C(=O)NCc2nnc(SCC(=O)NO)n2Cc2ccccc2)cc1 | inactive
Cn1nc(C(F)(F)F)c(/C=N/OC(=O)c2ccccc2Cl)c1SCc1ccccc1Cl | inactive
COc1ccc(OC)c(-c2nnc3n2N=C(c2ccc(OC)c(OC4CCCC4)c2)CS3)c1 | inactive
S=c1[nH]nc(-c2cc(-c3ccccc3)n[nH]2)n1/N=C/C(Br)=C/c1ccccc1 | inactive
Clc1ccc(C2=Nn3c(nnc3-c3cc(-c4ccccc4)n[nH]3)SC2)cc1 | inactive
CC(Oc1ccc2c(c1)c1ccnc3c4ccccc4c(=O)n2c13)C(=O)NCCN1CCOCC1 (configuration not stated) | inactive
Oc1ccc(NCc2ccccc2OCc2ccccc2)cc1 | inactive
CCn1c2ccccc2c2cc(NC(=O)COC(=O)c3ccc(O)cc3)ccc21 | inactive
c1ccc2c(c1)c1c(c3ccccc32)CN2CCCC2C1 (configuration not stated) | inactive
